# In PubChem BioAssay (NCI):
# About 83,000 compounds went through this panel and 20% of them were active in at least one assay; those are over-represented in the sample as a whole.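 Growth was measured after 48 h exposure to one concentration of compound in 96-well plates. Values under 10 count as active.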 A number with no mark means an inactive call. Activity calls are given as the source filed them.
# Test system: HL-60(TB) leukemia
# Experiment: NCI-60 one-dose screen, 48 h (100 = growth as untreated, 0 = no growth, -100 = all killed)
# Details: 10 µM unless noted
row,SMILES,growth
1,CCN1C(=O)N(CC)C2Nn3c(s/c(=C\c4ccccc4F)c3=O)=NC21 (stereo not drawn),7.77% (active)
2,O=C(/C=C\c1ccc(O)cc1)c1ccccc1,71.9%
3,O=c1[nH]c2ccccc2cc1-c1nc2ccncc2[nH]1,25.9%
4,O=C(/C=C/c1cccc([N+](=O)[O-])c1)c1ccc(O)c(CN2CCN(c3cc4c(cc3F)c(=O)c(C(=O)O)cn4C3CC3)CC2)c1,8.41% (active)
5,Cc1ccc(/C=C/C(=N/N=C(N)N)c2ccccc2)cc1,7.52% (active)
6,COc1cc(OC)cc(-c2ccc(-c3ccc(C(=N)N)s3)s2)c1,-71.9% (active)
7,O=C(NCCCNC(=O)OCc1ccc2cccc(O)c2n1)OCc1ccc2cccc(O)c2n1,45.5%
8,O=S(=O)(NCCCNc1nccc(-c2c(-c3ccccc3)nc3sccn23)n1)c1ccc(F)cc1,22.5%
9,O=C(OCCCCOC(=O)n1cnc2ccccc21)n1cnc2ccccc21,104%
10,CCCNC(=O)Oc1ccc(/C(=C(/C)Cc2ccc(OC)cc2)c2ccc(OCCN3CCCCC3)cc2)cc1,58.6%
11,COc1ccc(OC)c(NC(=O)c2cc3oc4ccccc4c3cc2O)c1,121%
12,N=C1C=C(N)C(=O)c2ccccc21,-32.8% (active)
13,CN(Cc1ccccc1)Cc1ccccc1,93.4%
